# Hit rate of the full screen: of about 2,300 compounds, about 55 (2%) were called active.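 Rule for the calls: active = share of green or green-and-red cells above 9 and 9% in run 1 or 4 and 3% in run 2; inactive = the rest, inconclusive results apart.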 Only a sample is shown.
# Experiment: differentiation of ER-HoxA9 arrested myeloid cells – cell-based, GFP/Mac1 flow cytometry, cherry pick 01, confirmation (AID 651706);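 for differentiation response: plate controls were double positive share in DMSO wells for no effect and share in positive control wells for full effect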;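 for double positive cells: share of live cells carrying both lysozyme GFP and MAC1 staining after four days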
# Details: ER-HoxA9 myeloid progenitors, stronger effect = higher value; differentiation response: GFP/Mac1 double-positive flow; double positive cells: measured here: percent double positive cells
SMILES,differentiation response,double positive cells
Cc1cc(C)c(-c2csc(NC(=O)CCCc3nc4ccccc4c(=O)[nH]3)n2)c(C)c1,3.35% (inactive),0%
O=C(NCCN=C1NS(=O)(=O)c2ccccc21)c1ccc(S(=O)(=O)N2CCOCC2)cc1,1.35% (inactive),1.3%
C/C(=C\c1ccccc1)C1NC(=O)c2c(sc3c2CCCC3)N1 (stereo unspecified),1.1% (inactive),0.75%
O[C@H]1CN(Cc2cccs2)[C@@H](c2ccc(Cl)cc2)C[C@@H]1n1cc(C2CC2)nn1,1.4% (inactive),1.1%
CCN(CC)c1ccc(/C=N/NC(=O)CNC(=O)c2cccs2)cc1,1.55% (inactive),1.15%
Cc1ccc(-n2nc3cc(C)c(NC(=O)c4cccnc4)cc3n2)cc1,5.4% (inactive),1.05%
CCCC(=O)Nc1c(O)c2ccccc2[nH]c1=O,1.45% (inactive),1.1%
COc1ccc2nc(N3CCN(C(=O)c4ccc([N+](=O)[O-])o4)CC3)sc2c1,3.05% (inactive),0%
O=C(CN1CCN(C2CCCCC2)CC1)Nc1ccccc1N1CCCCC1,1.2% (inactive),0.65%
Cc1cc(C)c(S(=O)(=O)NCC2CCC(C(=O)NCc3ccc4c(c3)OCO4)CC2)c(C)c1 (stereo unspecified),3.7% (inactive),1.35%
Cn1c(CNC(=O)c2ccccc2F)nnc1SCc1ccc(F)cc1,2.7% (inactive),1.1%
CC(C)CNC(=O)COC(=O)/C=C/c1ccccc1[N+](=O)[O-],1.45% (inactive),1.2%
CCOc1ccc(NC(=O)CSc2nc3c(c(=O)n2-c2ccccc2OC)SCC3)cc1,2.25% (inactive),1.4%
CC(=O)N1c2ccc(S(=O)(=O)N3CCCC(C(=O)Nc4cccc(F)c4)C3)cc2CC1C (stereo unspecified),1.45% (inactive),0.95%
CC(C)c1nc2ccc(C(=O)O)cc2[nH]1,1.95% (inactive),1.8%
CCOC(=O)c1c(-c2cccc(C)c2)csc1NC(=O)c1c(-c2ccccc2)noc1C,0.75% (inactive),0.25%
COc1cc(/C=C2/SC(=S)N(Cc3ccccc3)C2=O)cc(OC)c1O,2.8% (inactive),0.4%
O=S(=O)(NCc1cccnc1)c1ccc(Cl)nc1,1.35% (inactive),1.1%
Cc1cccc(OCC(O)CN2CCN(CCN3C(=O)c4cccc5cccc(c45)C3=O)CC2)c1C (stereo unspecified),0.25% (inactive),0%
COc1cc(/C=C(\C#N)c2nc3ccccc3[nH]2)ccc1O,20.1% (inactive),1.25%
Cc1nc(C)c(-c2nnc(-c3cccc(S(=O)(=O)N(C)C)c3)o2)cc1C(=O)NN,4.1% (inactive),1.3%
O=C(CCCN1C(=O)CCC1=O)Nc1ccc(Cl)c(C(F)(F)F)c1,1.55% (inactive),1.1%
CCN(CC)CC(=O)c1c[nH]c2ccc(OC)cc12,1.4% (inactive),0.9%
N#CC1=C(N)Oc2c(sc3ccccc23)C1c1ccco1 (stereo unspecified),50% (inactive),25%
CCOC(=O)c1c(-c2ccc(C)cc2)csc1/N=C(\C)C1=C(O)c2ccccc2C1=O,12.2% (inactive),3.3%
COc1cccc(NC(=O)[C@H](Cc2c[nH]c3ccccc23)NC(=O)[C@@H]2Cc3ccccc3CN2)c1,5% (active),4.8%

SMILES,differentiation response,double positive cells
Cc1ccc(Nc2cc(C)nc3c(C)ccc([N+](=O)[O-])c23)cc1,11.4% (inactive),0.55%
COc1ccccc1N1CCN(C(=O)c2cc(-c3ccc(Br)cc3)on2)CC1,1.9% (inactive),1.65%
COc1ccccc1CNC(=O)c1cc(-c2cc(Cl)ccc2C)n[nH]1,0.15% (inactive),0%
Cc1nn(-c2cc(Cl)ccc2N)c(=O)c2ccccc12,1.3% (inactive),1%
Cc1ccc2nc(-c3ccccn3)cc(C(=O)Nc3ccc4c(c3)OCO4)c2c1,1.4% (inactive),0.8%
Nc1nc(Nc2ccccc2F)nc(NC2CCCCC2)c1[N+](=O)[O-],51.1% (inactive),25%
O=C(NCC1CCCCC1)NCC1CCCCC1,0.8% (inactive),0.5%
O=C(Nc1cccc2ncccc12)c1ccc(-c2ccc(Cl)cc2Cl)o1,4.55% (inactive),2.9%
CCOC(=O)c1c(-c2ccccc2)oc2ccc(OCC(=O)NN)cc12,2.65% (inactive),0.85%
CCOC(=O)C1=C(CN2CCc3ccccc32)NC(=O)NC1c1cccc([N+](=O)[O-])c1 (stereo unspecified),12.3% (active),8.95%
COc1ccc(-c2ccc(OC(=O)NC3CCS(=O)(=O)C3)cc2)cc1 (stereo unspecified),2.2% (inactive),0.5%
CC(C)CC(COCc1ccc(Cl)cc1)N1CCN(C(=O)c2ccc(C(F)(F)F)cc2)CCC1=O (stereo unspecified),2.15% (inactive),1.95%
COc1cccc(NC(=S)NCc2ccccn2)c1,1.3% (inactive),1.3%
Cc1cccc(C)c1NC(=O)CCS(=O)(=O)c1cccc2nsnc12,2% (inactive),1.5%
CN(C(=O)c1cccc([N+](=O)[O-])c1)c1ccccc1C(=O)NCc1ccccc1,1.65% (inactive),1.35%
CC(C)(C)OC(=O)CNC(=O)c1[nH]cnc1C(=O)N[C@@H](Cc1ccccc1)C(=O)OCc1ccccc1,1.85% (inactive),1.95%
O=C(NC(=O)c1ccccc1)Nc1ccccc1O,5.8% (inactive),0.95%
Clc1ccc(-c2nnc(SCc3nc4ccccc4s3)o2)cc1,1.05% (inactive),1%
O=C(Cn1cc(-c2nnnn2-c2ccc(Cl)cc2)c(=O)c2ccccc21)c1ccccc1,3.55% (inactive),2.6%
CSc1nnc(-c2ccncc2)n1CCCN1CCCC1=O,1.75% (inactive),1.15%
O=c1oc2ccccc2cc1-c1csc(Nc2ccc(O)cc2)n1,27.4% (inactive),12.5%
COc1ccccc1NC(=O)c1cc(Cl)nnc1Cl,0% (inactive),0%
CC1=C(C(N)=O)C(c2ccc3c(c2)OCO3)n2nc(-c3cccc(C)c3)nc2N1 (stereo unspecified),4.8% (inactive),5.05%
Cc1c(C(=O)OCC(=O)N(CCC#N)c2ccccc2)oc2c1ccc1ccccc12,0% (inactive),0%
CCc1c(C)sc(NC(=O)c2cccs2)c1C(N)=O,7.25% (inactive),5.9%
CN1CCC(CN)(N2CCN(c3ccccc3)CC2)CC1,1.95% (inactive),1.25%

SMILES,differentiation response,double positive cells
CC1(C)CC(=O)C2=C(C1)Nc1cc(C(=O)c3ccccc3)ccc1NC2c1ccccn1 (stereo unspecified),1.95% (inactive),1.65%
CNC[C@H]1Oc2c(NC(=O)C3CCCCC3)cccc2C(=O)N([C@H](C)CO)C[C@@H]1C,4.4% (inactive),3.95%
Cc1ccc(C)c(S(=O)(=O)N2CCN(c3ncnc4sccc34)CC2)c1,5.55% (inactive),0%
CC#CC[N+](C)(C)CCCCCC,5.9% (inactive),3.9%
O=C(Nc1cccc(-c2nc3ncccc3o2)c1)c1ccco1,1% (inactive),0.45%
CCOC(=O)CC(=O)CSc1nc(-c2ccccc2)cc(-c2ccc(Cl)cc2)c1C#N,1.35% (inactive),1.15%
Cn1c2ccccc2c2cc(/C=C(\NC(=O)c3ccccc3)C(=O)NCC(=O)O)ccc21,3.05% (inactive),2.15%
CC(=O)Nc1ccc(S(=O)(=O)Nc2ccc(N3CCOCC3)c(F)c2)cc1,1.45% (inactive),1%
Cc1cc(NC(=O)CSc2nc(C(C)C)nc3sc4c(c23)CCC(C)C4)no1 (stereo unspecified),1.5% (inactive),1.25%
CCOC(=O)C(C(=O)OCC)C(C#N)c1ccccc1 (stereo unspecified),1% (inactive),0.7%
COc1ccc(C(=O)N(Cc2ccccc2)c2ccc(C)cc2)cc1S(=O)(=O)N1CCOCC1,1.9% (inactive),0.95%
Cc1ccc(OS(=O)Nc2cccc3nccnc23)cc1 (stereo unspecified),1.6% (inactive),0.85%
N#C/C(=C/c1ccc(N2CCCCC2)o1)C(=O)NCCc1c[nH]c2ccccc12,78.8% (inactive),5.25%
CCOc1ccc(C(=O)Nc2ccc(S(=O)(=O)NCC3CCCO3)cc2)cc1OCC (stereo unspecified),1.5% (inactive),1.2%
CN(C(=O)CSc1nnc(C2CC2)n1C)C1CCCc2ccccc21 (stereo unspecified),2.6% (inactive),2.05%
CC(C)C(=O)N1CCN(c2nc(-c3ccccc3)c3c(c2C#N)CC(C)(C)OC3)CC1,1.8% (inactive),1.6%
COc1ccc(-c2nnc(SCC(=O)c3cccs3)o2)c(OC)c1,4.75% (inactive),1.2%
Cc1ccc(C(=O)NC2CCCC(C)C2C)cc1S(=O)(=O)N1CCCCC1 (stereo unspecified),4.6% (inactive),3.95%
Cc1nn(-c2ncccn2)c2c1C(=O)CC(C)(C)C2Br (stereo unspecified),1% (inactive),0.85%
COc1ccc(N(CC(=O)NC2CCCCCCC2)S(=O)(=O)c2c(C)nn(C)c2C)cc1,1.75% (inactive),0.95%
Cc1cc(C)n(C(=O)c2ccc(C)c(S(=O)(=O)N3CCOCC3)c2)n1,1.9% (inactive),1.8%
CC(=O)Nc1ccc(S(=O)(=O)Nc2ccc(N3CCCCC3)cc2)cc1,0% (inactive),0%
CCc1noc(C)c1C(=O)Nc1nc(-c2ccccc2)cs1,1.4% (inactive),1%
CNc1nc(=O)n(C2CCCO2)cc1C (stereo unspecified),2.7% (inactive),1.3%
COC(=O)CN(c1cccc(C(C)=O)c1)S(C)(=O)=O,2.05% (inactive),1.5%
CCN(CC)C(=O)CSC(Nc1cccc(F)c1)=C(C#N)C#N,13.7% (inactive),0.9%
